Source: PubChem BioAssay (Tox21)
Results filed as inconclusive are left out. A call without a number means that no potency is given here. Calls of active or inactive are those of the source. Calls come from the whole dose curve; as a rule, active = well fitted cell-killing curve with a large enough effect in the repeat runs; inconclusive = weak or mixed curves, or effect the other way; inactive = no such curve, though single readings can be large or run the other way.

Assay: qHTS assay for small molecule activators of the heat shock response signaling pathway - cell viability counter screen (AID 743209); note: nearly all actives have a fitted effect of over 50% in size
Conditions: HSE-bla HeLa viability, CellTiter-Glo luminescence, 5 h; series mostly up to 62.6 µM
From the text: U.S. Tox21 Program National Center for Advancing Translational Sciences [NCATS] NIH Chemical Genomics Center [NCGC] U.S. Environmental Protection Agency [EPA] National Institutes of Environmental Health Sciences [NIEHS] National Toxicology Program [NTP] U.S. Food and Drug Administration [FDA] Tox21 Assay Overview: Various chemicals, environmental and physiological stress conditions may lead to the activation of heat shock response/ unfolded protein response (HSR/UPR). There are three heat shock transcription factors (HSFs) (HSF-1, -2, and -4) mediating transcriptional regulation of the human HSR. To identify the compounds that activate HSR signaling, HSE-bla HeLa cell line (Invitrogen, Carlsbad, CA, USA) containing a beta-lactamase reporter gene under the control of the heat shock response elements was used to screen Tox21 10K compound library. The cytotoxicity of the Tox21 compound library against the HSE-bla HeLa cell line was tested in parallel by measuring the cell viability using CellTiter-Glo assay (Promega, Madison, WI) in the same wells.
Tox21 Assay Protocol Summary: The CellSensor HSE-bla HeLa cells (Invitrogen, Carlsbad, CA, USA) were dispensed at 1500 cells/6uL/well into 1536-well black wall/clear bottom plates using a Multidrop combi (Thermo Fisher Scientific, Waltham, MA) dispenser. After the assay plates were incubated at 37 C and 5% CO2 overnight, 23 nL of compounds dissolved in DMSO, positive controls or DMSO only was transferred to the assay plate by a Pintool station (Kalypsys, San Diego, CA). The plates were incubated at 37 C for 5 h. After 1 uL of LiveBLAzerTM B/G FRET substrate was added using a Flying Reagent Dispenser (FRD, Beckman Coulter, Indianapolis, IN, USA), the plates were incubated at room temperature for 2.5 h, and fluorescence intensity was measured by an Envision plate reader (PerkinElmer, Shelton, CT). For cell viability readout that measures cytotoxicity, 3 ul/well of CellTiter-Glo reagent was added into the assay plates using a FRD. After 30 min incubation at room temperature, the luminescence intensity in the plates was measured using a ViewLux (PerkinElmer) plate reader.
Potency is the fitted concentration of half-maximal effect.

Compound	Potency	activity change, negative = cytotoxicity
Cc1c(C)c2c(c(C)c1O)CC[C@@](C)(CCC[C@H](C)CCC[C@H](C)CCCC(C)C)O2	inactive	
O=C1CCc2cc(OCCCCc3nnnn3C3CCCCC3)ccc2N1	inactive	
Cc1ccc(-c2ccccc2)cc1	inactive	
COc1cc(/C=C/c2ccccc2)oc(=O)c1	inactive	
Clc1sc(Cl)c(Cl)c1Cl	inactive	
Cc1c(F)c(N2CCNC(C)C2)cc2c1c(=O)c(C(=O)O)cn2C1CC1 (stereo not given)	inactive	
CC(CCc1ccccc1)NCC(O)c1ccc(O)c(C(N)=O)c1 (stereo not given)	inactive	
Cl[Si](Cl)(c1ccccc1)c1ccccc1	inactive	
CCCCCC(C)OC(=O)COc1ccc(Cl)c2cccnc12 (stereo not given)	inactive	
CCO[Si](OCC)(OCC)OCC	inactive	
COc1ccc(-c2coc3cc(O)ccc3c2=O)cc1	inactive	
O=[N+]([O-])c1ccc(O)cc1C(F)(F)F	inactive	
S=c1nccc[nH]1	inactive	
Cc1cc(C(C)(C)C)c(O)c(C)c1Cn1c(=O)n(Cc2c(C)cc(C(C)(C)C)c(O)c2C)c(=O)n(Cc2c(C)cc(C(C)(C)C)c(O)c2C)c1=O	inactive	
c1ccc(C(O[C@@H]2CCCN(CCc3ccc4c(c3)OCO4)C2)c2ccccc2)cc1	inactive	
Cc1ccc(O)c(O)c1	inactive	
C=CC(=O)Nc1cc2c(Nc3ccc(F)c(Cl)c3)ncnc2cc1OCCCN1CCOCC1	inactive	
[Cl][Pt-2]([Cl])([Cl])[Cl]	inactive	
NC(=O)c1cccc([N+](=O)[O-])c1	inactive	
O=C(O)c1cc(-c2ccc(F)cc2F)ccc1O	inactive	

Compound	Potency	activity change, negative = cytotoxicity
CCC(CC)C(C)CCOC(C)=O (stereo not given)	inactive	
NC[C@H]1O[C@H](O[C@H]2[C@H](O[C@@H]3O[C@H](CO)[C@@H](O)[C@H]3O)C(O)[C@H](N)C[C@@H]2N)[C@H](N)[C@@H](O)[C@@H]1O (stereo not given in full)		4.74% [at 13.2 µM] (inactive)
COc1ccc(NC(=O)CC(C)=O)cc1	inactive	
O=C1CCc2ccc(OCCCCN3CCN(c4cccc(Cl)c4Cl)CC3)cc2N1	26.6 µM (active)	
c1ccsc1	inactive	
O=c1[nH]c2ccccc2n1CCCN1CCN(C(c2ccccc2)c2ccccc2)CC1	inactive	
O=S(=O)(O)c1ccccc1/C=C/c1ccc(-c2ccc(/C=C/c3ccccc3S(=O)(=O)O)cc2)cc1	inactive	
C#C[C@]1(O)CC[C@H]2[C@@H]3[C@H](C)CC4=C(CCC(=O)C4)[C@H]3CC[C@@]21C	inactive	
CN(C)Cc1cc(C(C)(C)C)c(O)c(C(C)(C)C)c1	inactive	
C=C(C)C(=O)OCCCCCCCCCC	inactive	
C#C[C@]1(OC(C)=O)CC[C@H]2[C@@H]3CCC4=C[C@@H](OC(C)=O)CC[C@@H]4[C@H]3CC[C@@]21C	inactive	
COc1cc2nc(N3CCN(C(=O)c4ccco4)CC3)nc(N)c2cc1OC	inactive	
O=C(O)c1cc(O)c2ccccc2c1O	21.9 µM (active)	
O=[N+]([O-])c1ccc(F)c(Cl)c1	inactive	
CCCCNS(=O)(=O)c1ccc(C)cc1	inactive	
CCCC(=O)OCCc1ccccc1	inactive	
Cc1cc(-c2ccc(N=Nc3cc(S(=O)(=O)O)c4ccccc4c3N)c(C)c2)ccc1N=Nc1cc(S(=O)(=O)O)c2ccccc2c1N	inactive	
CC(C)OC(=O)C(O)(CC(=O)O)CC(=O)O	inactive	
CCCCCCOC(=O)C(C)CC (stereo not given)	inactive	
CNc1ccc([N+](=O)[O-])cc1	12.3 µM (active)	
